# Test results: PubChem BioAssay (NCATS)
# Results filed as inconclusive are left out. A number with no mark means an inactive call. The source made the active and inactive calls. Calls follow the shape of the dose curve; as a rule, active = well fitted curve in the direction sought with a large enough effect; inconclusive = small, poorly fitted or top-dose-only effect, or another doubt; inactive = no such curve, though single readings can be large; an effect the other way counts as inactive or inconclusive.
# Key:
# [1] = Quantitative High-Throughput drug screen in 47 multiple myeloma cell lines against the NCATS MIPE library collection: KMS12PE_JCRB cell viability assay (AID 1918972); also: nearly all actives have a fitted effect of over 30% in size
# Summary of the method: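 Steps: seed 500 cells per well; pin-transfer MIPE 4.0 library; incubate 48 h at 37C, 5% CO2, humidified; add CellTiter-Glo, 5 min room temperature; read luminescence.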
# [2] = Quantitative High-Throughput drug screen in 47 multiple myeloma cell lines against the NCATS MIPE library collection: KMS20_JCRB cell viability assay (AID 1918973); also: nearly all actives have a fitted effect of over 45% in size
# Summary of the method: (§1)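 CellTiter-Glo ATP luminescence gave viability after 48 h compound treatment at 37C of 500 multiple myeloma cells per well. Normalisation used DMSO-only wells as 100% and media-only wells as 0% viability; primary qHTS of approved and investigational drugs.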
# [3] = Quantitative High-Throughput drug screen in 47 multiple myeloma cell lines against the NCATS MIPE library collection: KMS21BM_JCRB cell viability assay (AID 1918974); conditions: ATP luminescence, 48 h; viability: at 45.8 µM (top of the series) unless noted
# Summary of the method: as §1
# [4] = Quantitative High-Throughput drug screen in 47 multiple myeloma cell lines against the NCATS MIPE library collection: KMS26_JCRB cell viability assay (AID 1918975); also: nearly all actives have a fitted effect of over 45% in size
# Summary of the method: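 CellTiter-Glo luminescence (ATP) after 48 h compound exposure, 37C/5% CO2; 500 cells/well; MIPE 4.0 approved/investigational drugs pinned in; DMSO = 100%, media only = 0% viability.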
# [5] = Quantitative High-Throughput drug screen in 47 multiple myeloma cell lines against the NCATS MIPE library collection: MMM1_PLB cell viability assay (AID 1918976); also: nearly all actives have a fitted effect of over 35% in size
# Summary of the method: (§2)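 Inhibition of viability over 48 h was scored by ATP content (CellTiter-Glo) in 500-cell wells. Zero and full viability were defined by media-only and DMSO-only wells.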
# [6] = Quantitative High-Throughput drug screen in 47 multiple myeloma cell lines against the NCATS MIPE library collection: MM1S_ATCC cell viability assay (AID 1918980); also: nearly all actives have a fitted effect of over 45% in size
# Summary of the method: as §2
# [7] = Quantitative High-Throughput drug screen in 47 multiple myeloma cell lines against the NCATS MIPE library collection: MM1R_ATCC cell viability assay (AID 1918981); also: nearly all actives have a fitted effect of over 35% in size
# Summary of the method: as §2
# [8] = Quantitative High-Throughput drug screen in 47 multiple myeloma cell lines against the NCATS MIPE library collection: KMS28PE_JCRB cell viability assay (AID 1918983); also: nearly all actives have a fitted effect of over 35% in size
# Summary of the method: as §2
# [9] = Quantitative High-Throughput drug screen in 47 multiple myeloma cell lines against the NCATS MIPE library collection: KMS34_JCRB cell viability assay (AID 1918985); also: nearly all actives have a fitted effect of over 40% in size
# Summary of the method: as §2
# [10] = Quantitative High-Throughput drug screen in 47 multiple myeloma cell lines against the NCATS MIPE library collection: OCIMY5_PLB cell viability assay (AID 1918988); also: nearly all actives have a fitted effect of over 65% in size
# Summary of the method: as §2
# [11] = Quantitative High-Throughput drug screen in 47 multiple myeloma cell lines against the NCATS MIPE library collection: SKMM1_PLB cell viability assay (AID 1919863); conditions: SKMM1 myeloma viability, CellTiter-Glo ATP, 48 h; viability: hits give low values; also: nearly all actives have a fitted effect of over 35% in size
# Summary of the method: as §2
# [12] = Quantitative High-Throughput drug screen in 47 multiple myeloma cell lines against the NCATS MIPE library collection: U266_ATCC cell viability assay (AID 1919864); also: nearly all actives have a fitted effect of over 35% in size
# Summary of the method: as §2
# [13] = Quantitative High-Throughput drug screen in 47 multiple myeloma cell lines against the NCATS MIPE library collection: XG6_PLB cell viability assay (AID 1919865); also: nearly all actives have a fitted effect of over 40% in size
# Summary of the method: as §2
# [14] = Quantitative High-Throughput drug screen in 47 multiple myeloma cell lines against the NCATS MIPE library collection: MOLP8_DSMZ cell viability assay (AID 1918977); also: nearly all actives have a fitted effect of over 45% in size
# Summary of the method: as §2
# [15] = Quantitative High-Throughput drug screen in 47 multiple myeloma cell lines against the NCATS MIPE library collection: NCIH929_DSMZ cell viability assay (AID 1918978); also: nearly all actives have a fitted effect of over 35% in size
# Summary of the method: as §2
# [16] = Quantitative High-Throughput drug screen in 47 multiple myeloma cell lines against the NCATS MIPE library collection: L363_DSMZ cell viability assay (AID 1918984); also: nearly all actives have a fitted effect of over 40% in size
# Summary of the method: as §2
# [17] = Quantitative High-Throughput drug screen in 47 multiple myeloma cell lines against the NCATS MIPE library collection: OCIMY1_PLB cell viability assay (AID 1918979); also: nearly all actives have a fitted effect of over 35% in size
# Summary of the method: as §2
# [18] = Quantitative High-Throughput drug screen in 47 multiple myeloma cell lines against the NCATS MIPE library collection: OCIMY7_PLB cell viability assay (AID 1918987); also: nearly all actives have a fitted effect of over 65% in size
# Summary of the method: as §2
# [19] = Quantitative High-Throughput drug screen in 47 multiple myeloma cell lines against the NCATS MIPE library collection: LP1_DSMZ cell viability assay (AID 1918982); also: nearly all actives have a fitted effect of over 35% in size
# Summary of the method: as §2
# [20] = Quantitative High-Throughput drug screen in 47 multiple myeloma cell lines against the NCATS MIPE library collection: OPM1_PLB cell viability assay (AID 1918989); also: nearly all actives have a fitted effect of over 40% in size
# Summary of the method: as §2
# Potency is read from the fitted curve at half-maximal effect.
smiles,measurement,setting,value
COc1ccc(-c2ccc3c(N4CCOC[C@H]4C)nc(N4CCOC[C@H]4C)nc3n2)cc1CO,Potency,[1],59 nM (active)
same,Potency,[2],9.3 nM (active)
same,Potency,[3],66.2 nM (active)
same,Potency,[4],4690 nM (active)
same,Potency,[5],10.5 nM (active)
same,Potency,[6],52.6 nM (active)
same,Potency,[7],74.3 nM (active)
same,Potency,[8],23.5 nM (active)
same,Potency,[9],20.9 nM (active)
same,Potency,[10],332 nM (active)
same,Potency,[11],14.8 nM (active)
same,Potency,[12],7.4 nM (active)
same,Potency,[13],14.8 nM (active)
Cc1c(CN2CCN(C(=O)C(C)C)CC2)sc2c(N3CCOCC3)nc(-c3cnc(N)nc3)nc12,Potency,[1],296 nM (active)
same,Potency,[2],418 nM (active)
same,Potency,[3],526 nM (active)
same,Potency,[4],264 nM (active)
same,Potency,[5],52.6 nM (active)
same,Potency,[14],37.2 nM (active)
same,Potency,[15],16.6 nM (active)
same,Potency,[6],132 nM (active)
same,Potency,[7],46.9 nM (active)
same,Potency,[8],66.2 nM (active)
same,Potency,[16],20.9 nM (active)
same,Potency,[9],29.6 nM (active)
same,Potency,[10],74.3 nM (active)
same,Potency,[11],148 nM (active)
same,Potency,[12],372 nM (active)
same,Potency,[13],132 nM (active)
Cn1cnc2c(F)c(Nc3ccc(Br)cc3Cl)c(C(=O)NOCCO)cc21,Potency,[1],3320 nM (active)
same,Potency,[2],93.5 nM (active)
same,Potency,[3],105 nM (active)
same,Potency,[4],7430 nM (active)
same,Potency,[15],105 nM (active)
same,Potency,[17],inactive
same,Potency,[6],7430 nM (active)
same,Potency,[7],18700 nM (active)
same,Potency,[8],9350 nM (active)
same,Potency,[16],833 nM (active)
same,Potency,[18],46.9 nM (active)
same,Potency,[10],9350 nM (active)
same,Potency,[11],1180 nM (active)
same,Potency,[12],5260 nM (active)
same,Potency,[13],418 nM (active)
CC(C)(C)OC(=O)CN(Cc1ccc(Cl)cc1)Cc1ccc([N+](=O)[O-])s1,Potency,[1],inactive
same,Potency,[2],inactive
same,Potency,[5],20900 nM (active)
same,Potency,[15],inactive
same,Potency,[17],inactive
same,Potency,[7],inactive
same,Potency,[19],18700 nM (active)
same,Potency,[8],20900 nM (active)
same,Potency,[10],18700 nM (active)
CC(C)C[C@H](NC(=O)[C@@H](O)[C@H](N)Cc1ccccc1)C(=O)O,Potency,[1],inactive
same,Potency,[2],11800 nM (active)
same,Potency,[4],23500 nM (active)
same,Potency,[5],20900 nM (active)
same,Potency,[14],20900 nM (active)
same,Potency,[15],20900 nM (active)
same,Potency,[6],18700 nM (active)
same,Potency,[7],20900 nM (active)
same,Potency,[19],20900 nM (active)
same,Potency,[8],20900 nM (active)
same,Potency,[10],26400 nM (active)
same,Potency,[20],16600 nM (active)
same,Potency,[11],26400 nM (active)
same,Potency,[12],23500 nM (active)
same,Potency,[13],20900 nM (active)
N[C@@H]1CONC1=O,Potency,[1],inactive
same,Potency,[2],inactive
same,Potency,[4],inactive
same,Potency,[15],inactive
same,Potency,[17],inactive
same,Potency,[6],inactive
same,Potency,[7],inactive
same,Potency,[19],inactive
same,Potency,[16],inactive
same,Potency,[9],inactive
same,Potency,[10],inactive
same,Potency,[20],inactive
same,viability,[11],132%
same,Potency,[12],inactive
same,Potency,[13],inactive
CO[C@@H]1[C@H](N(C)C(=O)c2ccccc2)C[C@H]2O[C@]1(C)n1c3ccccc3c3c4c(c5c6ccccc6n2c5c31)C(=O)NC4,Potency,[1],935 nM (active)
same,Potency,[2],1050 nM (active)
same,Potency,[3],166 nM (active)
same,Potency,[4],3720 nM (active)
same,Potency,[5],2640 nM (active)
same,Potency,[14],1320 nM (active)
same,Potency,[15],935 nM (active)
same,Potency,[17],5260 nM (active)
same,Potency,[6],4690 nM (active)
same,Potency,[7],2090 nM (active)
same,Potency,[8],5260 nM (active)
same,Potency,[16],1660 nM (active)
same,Potency,[9],1320 nM (active)
same,Potency,[10],1480 nM (active)
same,Potency,[20],1180 nM (active)
same,Potency,[11],8330 nM (active)
same,Potency,[12],3720 nM (active)
same,Potency,[13],372 nM (active)
CCn1cc(C(=O)O)c(=O)c2cc(F)c(N3CCNC(C)C3)c(F)c21 (configuration not stated),Potency,[1],inactive
same,Potency,[2],inactive
same,Potency,[4],inactive
same,Potency,[14],inactive
same,Potency,[15],inactive
same,Potency,[17],inactive
same,Potency,[7],inactive
same,Potency,[19],inactive
same,Potency,[8],inactive
same,Potency,[16],inactive
same,Potency,[9],inactive
same,Potency,[10],inactive
same,viability,[11],140%
same,Potency,[13],inactive
CN1CCN(CCCN2c3ccccc3Sc3ccc(C(F)(F)F)cc32)CC1,Potency,[1],inactive
same,Potency,[2],16600 nM (active)
same,Potency,[4],inactive
same,Potency,[15],2090 nM (active)
same,Potency,[17],inactive
same,Potency,[6],1050 nM (active)
same,Potency,[7],inactive
same,Potency,[19],inactive
same,Potency,[9],inactive
same,Potency,[10],inactive
same,Potency,[20],26400 nM (active)
same,viability,[11],123%
same,Potency,[12],1660 nM (active)
same,Potency,[13],1050 nM (active)
O=c1[nH]c(-c2ccc(C(F)(F)F)cc2)nc2c1CSCC2,Potency,[1],inactive
same,Potency,[2],inactive
same,Potency,[4],3720 nM (active)
same,Potency,[14],inactive
same,Potency,[15],18700 nM (active)
same,Potency,[6],18700 nM (active)
same,Potency,[8],inactive
same,Potency,[10],5260 nM (active)
same,Potency,[12],18700 nM (active)
Clc1cccc(Cl)c1NC1=NCCN1,Potency,[1],inactive
same,Potency,[2],inactive
same,Potency,[14],inactive
same,Potency,[15],inactive
same,Potency,[17],inactive
same,Potency,[6],18700 nM (active)
same,Potency,[19],inactive
same,Potency,[8],inactive
same,Potency,[16],inactive
same,Potency,[9],inactive
same,Potency,[10],inactive
same,Potency,[20],inactive
same,Potency,[12],inactive
same,Potency,[13],inactive
